# Laboratory results published in paper PMC7862700, “An all-to-all approach to the identification of sequence-specific readers for epigenetic DNA modifications on cytosine”.
# Experiments:
# Test in all cases: DAPPL (digital affinity profiling via proximity ligation, sequencing); 10 mM Tris-HCl pH 7.5, 50 mM NaCl, 1 mM DTT, 4% glycerol, room temperature, 30 min; GST-TFs on glutathione beads, 16-mer random dsDNA library, 0.1% formaldehyde crosslink after washing; high values mean tight binding
# FLI1 = molecular target: T1, FLI1 (Homo sapiens, UniProt Q01543 1-452); details: protein: recombinant; tags: N-terminal GST; dsDNA, one strand shown
# T1 sequence: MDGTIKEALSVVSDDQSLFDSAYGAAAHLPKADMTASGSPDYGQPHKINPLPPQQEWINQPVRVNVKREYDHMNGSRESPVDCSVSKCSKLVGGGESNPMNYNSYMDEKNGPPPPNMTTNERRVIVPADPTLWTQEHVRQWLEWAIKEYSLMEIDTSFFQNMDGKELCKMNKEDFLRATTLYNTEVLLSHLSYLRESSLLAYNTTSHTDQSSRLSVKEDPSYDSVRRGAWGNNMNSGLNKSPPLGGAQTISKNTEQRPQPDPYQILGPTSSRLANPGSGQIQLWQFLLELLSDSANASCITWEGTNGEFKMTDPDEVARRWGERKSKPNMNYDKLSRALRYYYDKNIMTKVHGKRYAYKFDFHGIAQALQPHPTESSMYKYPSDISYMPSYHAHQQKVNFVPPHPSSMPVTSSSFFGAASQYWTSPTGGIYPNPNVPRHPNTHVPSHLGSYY
# Method in brief: (§1)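 Sequencing on an Illumina NextSeq500 followed washing, crosslinking with 0.1% formaldehyde, proximity ligation (BsaI/T4 ligase, 1 h, 37 °C) and PCR amplification of pools that had been incubated for 30 min at room temperature with 200 nmole of a random double-stranded 16-mer DNA library in Tris/NaCl/DTT/glycerol buffer. Each pool held DNA-barcoded human transcription factors, expressed in yeast as GST fusions and captured on glutathione beads, plus a tag-only sample. Binding signal is a hexamer's read frequency for a factor divided by its frequency in the tag-only sample.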
# SPI1 = SPI1 (Homo sapiens, UniProt P17947 1-270); details: protein: recombinant; tags: N-terminal GST; dsDNA, one strand shown
# Method in brief: as §1
# FEV = molecular target: T2, FEV (Homo sapiens, UniProt Q99581 1-238); details: protein: recombinant; tags: N-terminal GST; dsDNA, one strand shown
# T2 sequence: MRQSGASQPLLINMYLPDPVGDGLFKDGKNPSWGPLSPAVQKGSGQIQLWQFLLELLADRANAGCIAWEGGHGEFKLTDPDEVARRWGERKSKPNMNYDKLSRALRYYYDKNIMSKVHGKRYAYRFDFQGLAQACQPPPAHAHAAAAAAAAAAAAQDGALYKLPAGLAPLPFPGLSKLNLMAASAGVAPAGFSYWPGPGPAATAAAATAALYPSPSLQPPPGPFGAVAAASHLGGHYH
# Method in brief: as §1
# HSF1 = HSF1 (Homo sapiens, UniProt Q00613 1-529); details: protein: recombinant; tags: N-terminal GST; chain copies: 3; dsDNA, one strand shown
# Method in brief: as §1
# ETV2 = molecular target: T3, ETV2 (Homo sapiens, UniProt O00321 1-342); details: protein: recombinant; tags: N-terminal GST; dsDNA, one strand shown
# T3 sequence: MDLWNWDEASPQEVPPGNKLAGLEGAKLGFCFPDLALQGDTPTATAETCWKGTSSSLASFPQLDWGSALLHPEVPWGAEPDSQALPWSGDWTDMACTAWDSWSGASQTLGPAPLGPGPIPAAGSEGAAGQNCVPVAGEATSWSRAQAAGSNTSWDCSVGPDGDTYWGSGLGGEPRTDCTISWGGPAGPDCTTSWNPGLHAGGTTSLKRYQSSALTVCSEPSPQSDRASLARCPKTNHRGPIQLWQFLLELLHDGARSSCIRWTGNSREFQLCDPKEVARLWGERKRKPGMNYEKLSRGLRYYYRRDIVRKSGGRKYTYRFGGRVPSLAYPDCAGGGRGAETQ
# Method in brief: as §1
# CRX = CRX (Homo sapiens, UniProt O43186 1-299); details: protein: recombinant; tags: N-terminal GST; dsDNA, one strand shown
# Method in brief: as §1
# ELF5 = molecular target: T4, ELF5 (Homo sapiens, UniProt Q9UKW6-2 1-255); details: protein: recombinant; tags: N-terminal GST; dsDNA, one strand shown
# T4 sequence: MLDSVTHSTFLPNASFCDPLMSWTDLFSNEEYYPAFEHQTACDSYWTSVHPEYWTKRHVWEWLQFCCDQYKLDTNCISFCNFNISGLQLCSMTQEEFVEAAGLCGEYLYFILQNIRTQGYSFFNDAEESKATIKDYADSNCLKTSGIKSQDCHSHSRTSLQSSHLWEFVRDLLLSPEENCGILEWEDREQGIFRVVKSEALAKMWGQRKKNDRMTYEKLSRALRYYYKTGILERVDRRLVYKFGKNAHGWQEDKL
# Method in brief: as §1
# Chain of CRX (O43186 whole entry): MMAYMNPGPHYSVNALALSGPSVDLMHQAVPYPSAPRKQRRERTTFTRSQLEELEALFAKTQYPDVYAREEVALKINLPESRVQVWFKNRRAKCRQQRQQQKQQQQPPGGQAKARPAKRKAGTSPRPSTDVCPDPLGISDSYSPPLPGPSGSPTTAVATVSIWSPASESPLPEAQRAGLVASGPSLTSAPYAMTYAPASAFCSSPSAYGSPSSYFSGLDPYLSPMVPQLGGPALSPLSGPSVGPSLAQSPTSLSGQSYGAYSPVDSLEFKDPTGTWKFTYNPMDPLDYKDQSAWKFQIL
# Chain of HSF1 (Q00613 whole entry): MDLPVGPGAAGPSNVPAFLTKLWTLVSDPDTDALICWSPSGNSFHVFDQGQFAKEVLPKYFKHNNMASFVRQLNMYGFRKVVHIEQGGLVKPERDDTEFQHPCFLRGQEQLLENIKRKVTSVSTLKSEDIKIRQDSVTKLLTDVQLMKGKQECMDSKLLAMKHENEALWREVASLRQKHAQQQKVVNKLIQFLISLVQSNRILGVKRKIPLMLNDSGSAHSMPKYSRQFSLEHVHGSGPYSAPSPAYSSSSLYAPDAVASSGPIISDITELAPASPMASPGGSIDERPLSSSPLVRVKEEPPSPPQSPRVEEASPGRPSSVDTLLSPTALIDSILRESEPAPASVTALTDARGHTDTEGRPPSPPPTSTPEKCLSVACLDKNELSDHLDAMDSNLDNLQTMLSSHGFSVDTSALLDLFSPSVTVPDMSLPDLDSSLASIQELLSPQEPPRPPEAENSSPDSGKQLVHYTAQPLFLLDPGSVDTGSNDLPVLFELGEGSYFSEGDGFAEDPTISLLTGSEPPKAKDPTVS
Sequence,binding signal (FLI1),binding signal (SPI1),binding signal (FEV),binding signal (HSF1),binding signal (ETV2),binding signal (CRX),binding signal (ELF5)
TTAAGA,"1.05 fold enrichment (6-mer frequency, TF over GST control)","1.03 fold enrichment (6-mer frequency, TF over GST control)","1.01 fold enrichment (6-mer frequency, TF over GST control)","1.95 fold enrichment (6-mer frequency, TF over GST control)","1.15 fold enrichment (6-mer frequency, TF over GST control)","2.97 fold enrichment (6-mer frequency, TF over GST control)",
TTGCCA,"1.07 fold enrichment (6-mer frequency, TF over GST control)","1.07 fold enrichment (6-mer frequency, TF over GST control)","1.11 fold enrichment (6-mer frequency, TF over GST control)","1.01 fold enrichment (6-mer frequency, TF over GST control)",,"1.06 fold enrichment (6-mer frequency, TF over GST control)","1.04 fold enrichment (6-mer frequency, TF over GST control)"
CCCCAG,"1.07 fold enrichment (6-mer frequency, TF over GST control)","1.04 fold enrichment (6-mer frequency, TF over GST control)",,"1.03 fold enrichment (6-mer frequency, TF over GST control)","1.04 fold enrichment (6-mer frequency, TF over GST control)",,
GTAAGC,"1.02 fold enrichment (6-mer frequency, TF over GST control)",,,"1.04 fold enrichment (6-mer frequency, TF over GST control)",,"1.51 fold enrichment (6-mer frequency, TF over GST control)",
AGCTAG,"1.05 fold enrichment (6-mer frequency, TF over GST control)","1.08 fold enrichment (6-mer frequency, TF over GST control)",,"1.21 fold enrichment (6-mer frequency, TF over GST control)","1.12 fold enrichment (6-mer frequency, TF over GST control)","1 fold enrichment (6-mer frequency, TF over GST control)",
GATCAA,"1.01 fold enrichment (6-mer frequency, TF over GST control)",,,"1.25 fold enrichment (6-mer frequency, TF over GST control)","1.19 fold enrichment (6-mer frequency, TF over GST control)","1.52 fold enrichment (6-mer frequency, TF over GST control)",
TAGATA,"1.07 fold enrichment (6-mer frequency, TF over GST control)",,,"1.46 fold enrichment (6-mer frequency, TF over GST control)","1.12 fold enrichment (6-mer frequency, TF over GST control)","1.48 fold enrichment (6-mer frequency, TF over GST control)",
GGATCT,"1.08 fold enrichment (6-mer frequency, TF over GST control)","1.02 fold enrichment (6-mer frequency, TF over GST control)",,"1.07 fold enrichment (6-mer frequency, TF over GST control)",,"1.15 fold enrichment (6-mer frequency, TF over GST control)","1.17 fold enrichment (6-mer frequency, TF over GST control)"
TAGACT,"1.03 fold enrichment (6-mer frequency, TF over GST control)","1 fold enrichment (6-mer frequency, TF over GST control)",,"1.32 fold enrichment (6-mer frequency, TF over GST control)",,"1.27 fold enrichment (6-mer frequency, TF over GST control)",
ATAAGA,"1.02 fold enrichment (6-mer frequency, TF over GST control)","1.13 fold enrichment (6-mer frequency, TF over GST control)","1.01 fold enrichment (6-mer frequency, TF over GST control)","1.54 fold enrichment (6-mer frequency, TF over GST control)","1.03 fold enrichment (6-mer frequency, TF over GST control)","1.97 fold enrichment (6-mer frequency, TF over GST control)","1.02 fold enrichment (6-mer frequency, TF over GST control)"
CTAGAA,"1.06 fold enrichment (6-mer frequency, TF over GST control)",,,"6.29 fold enrichment (6-mer frequency, TF over GST control)","1.03 fold enrichment (6-mer frequency, TF over GST control)","2.13 fold enrichment (6-mer frequency, TF over GST control)",
GCTAAG,"1.13 fold enrichment (6-mer frequency, TF over GST control)",,,"1.13 fold enrichment (6-mer frequency, TF over GST control)","1.07 fold enrichment (6-mer frequency, TF over GST control)","1.75 fold enrichment (6-mer frequency, TF over GST control)","1.01 fold enrichment (6-mer frequency, TF over GST control)"
GCTGGT,"1.29 fold enrichment (6-mer frequency, TF over GST control)","1.19 fold enrichment (6-mer frequency, TF over GST control)","1.1 fold enrichment (6-mer frequency, TF over GST control)","1.06 fold enrichment (6-mer frequency, TF over GST control)","1.1 fold enrichment (6-mer frequency, TF over GST control)","1.05 fold enrichment (6-mer frequency, TF over GST control)","1.09 fold enrichment (6-mer frequency, TF over GST control)"
CGTCTG,"1.13 fold enrichment (6-mer frequency, TF over GST control)","1.06 fold enrichment (6-mer frequency, TF over GST control)","1.03 fold enrichment (6-mer frequency, TF over GST control)","1.01 fold enrichment (6-mer frequency, TF over GST control)","1.23 fold enrichment (6-mer frequency, TF over GST control)",,
TGAAGA,"1 fold enrichment (6-mer frequency, TF over GST control)",,,"1.09 fold enrichment (6-mer frequency, TF over GST control)",,"1 fold enrichment (6-mer frequency, TF over GST control)",
ATAAGT,"1.08 fold enrichment (6-mer frequency, TF over GST control)","1 fold enrichment (6-mer frequency, TF over GST control)",,"1.28 fold enrichment (6-mer frequency, TF over GST control)","1.05 fold enrichment (6-mer frequency, TF over GST control)","1.79 fold enrichment (6-mer frequency, TF over GST control)",
GTTCGC,"1.06 fold enrichment (6-mer frequency, TF over GST control)","1.04 fold enrichment (6-mer frequency, TF over GST control)","1.06 fold enrichment (6-mer frequency, TF over GST control)","1.12 fold enrichment (6-mer frequency, TF over GST control)","1.11 fold enrichment (6-mer frequency, TF over GST control)",,"1.01 fold enrichment (6-mer frequency, TF over GST control)"
TTAGAT,"1.05 fold enrichment (6-mer frequency, TF over GST control)",,"1.01 fold enrichment (6-mer frequency, TF over GST control)","1.49 fold enrichment (6-mer frequency, TF over GST control)","1.16 fold enrichment (6-mer frequency, TF over GST control)","2.04 fold enrichment (6-mer frequency, TF over GST control)",
TCGAGC,"1.02 fold enrichment (6-mer frequency, TF over GST control)",,,"1.46 fold enrichment (6-mer frequency, TF over GST control)","1.04 fold enrichment (6-mer frequency, TF over GST control)","1.01 fold enrichment (6-mer frequency, TF over GST control)",
GCCCGA,"1.12 fold enrichment (6-mer frequency, TF over GST control)","1.01 fold enrichment (6-mer frequency, TF over GST control)","1.07 fold enrichment (6-mer frequency, TF over GST control)","1.1 fold enrichment (6-mer frequency, TF over GST control)",,,
